Assay outcomes as filed in PubChem.
TrxR1 substrate: rat thioredoxin reductase 1 substrate activity; O89049; purified TrxR1 substrate turnover, NADPH consumption readout; Potency, µM (top dose mostly 114 µM); 390,000 compounds, 0.01% hits; further: nearly all actives have a fitted effect of over 50% in size
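Rat TrxR1, dispensed at 90 nM, was prereduced with 400 uM NADPH (final) for 5 min at ~22 deg C, then incubated with compound 15 min before 400 uM selenite. A first-read NADPH fluorescence drop versus no-compound background flagged substrates.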
rTrxR1 inhibitor: blocks rat thioredoxin reductase 1; O89049; recombinant rTrxR1, NADPH fluorescence consumption, selenite substrate; Potency, µM (doses to about 114 µM), usual class: inhibitors; 390,000 compounds, 1% hits; AID 588453; further: nearly all actives have a fitted effect of over 65% in size
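Rat TrxR1 (90 nM in the dispensed reagent) was pre-reduced with 400 uM NADPH for 5 min at room temperature, then incubated with compound for 15 min. After 400 uM selenite was added, NADPH fluorescence (Ex 340/Em 450 nm) was followed for 8 min.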
Coupling enz: inhibits coupling enzyme system, counter-screen for aldolase hits | activity change, negative = inhibition, % at 58.2 µM, hits read low | coupling enzyme system counterscreen, AmpLite Red fluorescence | 290,000 compounds, 0.67% hits | AID 2472; in the data active means activity change below about -30%
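Counterscreen of the coupled detection system alone, without aldolase: glyceraldehyde-3-phosphate coupling enzymes plus AmpLite Red readout. Compounds at 57.5 uM final, 10 min RT preincubation, 20 min RT reaction, fluorescence 525/598 nm.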
Eya2 inh: blocks the phosphatase activity of human Eya2; O00167; Potency, µM (series often up to 76.9 µM), actives largely listed as inhibitors; AID 488837; recombinant Eya2, OMFP fluorescence dephosphorylation (OMFP is methylfluorescein phosphate); 330,000 compounds, 0.006% hits
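Eya2 protein (added as 0.2 uM solution) was preincubated with compound for 10 min at ambient temperature in 50 mM HEPES pH 7.5, 50 mM NaCl, 5 uM MgCl2, 0.05% BSA, 1 mM DTT. OMFP (added at 50 uM) then reacted 10 min; fluorescence read at 485/525 nm.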
IDH1 R132H inh: human IDH1 R132H inhibition; O75874; IDH1-R132H enzyme, NADPH consumption, diaphorase/resazurin fluorescence; Potency, µM (highest dose often 76.6 µM), usual class: inhibitors; 390,000 compounds, 0.093% hits; AID 602179; further: nearly all actives have a fitted effect of over 65% in size
Target sequence (O75874 whole entry R132H, stated change not applied): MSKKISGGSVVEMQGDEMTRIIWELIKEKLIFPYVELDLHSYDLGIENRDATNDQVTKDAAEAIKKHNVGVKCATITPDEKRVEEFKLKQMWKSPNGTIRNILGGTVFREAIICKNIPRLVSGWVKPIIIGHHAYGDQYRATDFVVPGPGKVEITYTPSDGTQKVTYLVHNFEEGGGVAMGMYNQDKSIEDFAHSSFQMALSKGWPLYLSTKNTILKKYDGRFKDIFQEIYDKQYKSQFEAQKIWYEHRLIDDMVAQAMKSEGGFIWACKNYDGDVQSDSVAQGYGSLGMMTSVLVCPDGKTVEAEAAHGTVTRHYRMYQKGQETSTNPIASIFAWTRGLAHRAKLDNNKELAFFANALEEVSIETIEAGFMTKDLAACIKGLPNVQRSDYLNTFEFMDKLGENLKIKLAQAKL
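IDH1-R132H (0.5 ug/mL) preincubated 30 min with compound, then NADPH (0.016 mM) and alpha-KG (2 mM) added; 80 min at RT, pH 7.5. Remaining NADPH coupled via diaphorase/resazurin to fluorescence (540/590 nm); concentration-response curves normalized to no-enzyme control.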
Numbers stand for hits; i = inactive; ? = inconclusive; nt = no result shown; ! = not active in a repeat; [ ] = remark or other dose. Compounds with a hit are over-represented: about 1.5% of the library has one in this group of screens. Unless noted, the call rests on the fitted dose curve; in most records, active means well fitted curve in the direction sought with a large enough effect; inconclusive means small, poorly fitted or top-dose-only effect, or another doubt; inactive means no such curve, though single readings can be large; an effect the other way counts as inactive or inconclusive.

SMILES | TrxR1 substrate | rTrxR1 inhibitor | Coupling enz | Eya2 inh | IDH1 R132H inh
O=C(O)CCNc1cc2ccccc2cc1C(=O)O | i | i | -30.4 | i | i
COc1ccc(OC)c(NC(=O)CCN2CCN(c3ccccc3F)CC2)c1 | i | i | i | i | i
Cc1ccc(C(=O)N/N=C/c2ccc(-c3ccccc3[N+](=O)[O-])o2)cn1 | i | i | -61 | i | i
Oc1ccc2ccccc2c1C=NCc1cn2ccsc2n1 | i | i | -35 | i[15.4 µM] | i
NC(CC(=O)Nc1ccc(Oc2cc(F)c(F)cc2Br)cc1)C(=O)O (centres undefined) | nt | nt | i | nt | nt
COc1cc(/C=C2\C(=O)ON=C2c2ccc(Cl)cc2)ccc1O | i | 20µM | nt | nt | i
Oc1cc(NCCN2CCOCC2)cc2cccnc12 | i | 11µM | nt | i | nt
N#CC(C#N)=C1C=CC=CN1/C(=C\c1ccco1)C(=O)c1ccc(-c2ccccc2)cc1 | i | 7.1µM | i | i | i
COC1(OC)C=CC(=O)C=C1NC(=O)c1ccccc1OC(C)=O | i | 12.6µM | nt | nt | nt
Cc1ccc(CS(=O)Cc2ccc(C(=O)NC3CCCC(C)C3C)o2)cc1 (centres undefined) | i | 45µM | i | i | i
CN(C)c1c(Br)cc(C=O)cc1Br | i | i | nt | nt | nt
CC1OC(Oc2c(-c3cc(O)c(O)c(O)c3)oc3cc(O)cc(O)c3c2=O)C(O)C(O)C1O (centres undefined) | i | i | -46.9 | i | i
Oc1ccc(Cl)cc1/C=N/c1nccs1 | i | ? | i | i | i
O=C(NS(=O)(=O)c1ccc(F)cc1)O[C@@H]1C(=O)c2cc(Br)ccc2O[C@H]1c1ccc2c(c1)OCO2 | nt | nt | i | nt | nt
CC(/C=N/NC(=O)Cc1cccs1)=C\c1ccccc1 | i | i | i | i | i
CCCNC(=O)COC(=O)c1ccccc1C(=O)c1ccc(Cl)c([N+](=O)[O-])c1 | i | 50µM | i | i | i
CC1(C)Oc2ccc3ccc(=O)oc3c2/C(=C/Nc2ccc(O)cc2)C1=O | i | i | i | i | i
COc1cc(/C=C2\CCCc3c2nc2ccccc2c3C(=O)O)cc(Br)c1O | i | i | i | i | i
Cc1ccc(/C=C/C(=O)NCCc2ccccc2)o1 | i | 14.1µM | i | i | i
CC(C)(C)n1ncc2c(=O)n(Cc3ccccc3C#N)cnc21 | i | i | nt | nt | nt
Cc1cc(C)nc(SCc2nnc(SCC(=O)NCc3ccco3)n2-c2ccccc2)n1 | i | 50µM | i | i | i
Cc1ccc(-c2nc3c(c(SCC(=O)N(C)c4ccccc4)n2)Cc2c(CO)cnc(C)c2O3)cc1 | i | ? | nt | nt | ?
CCC(=O)N(CCC(c1ccc(C)cc1)c1ccco1)Cc1ccco1 (centres undefined) | i | 35.5µM | i | i | i
Cc1ccc(Cn2cnc3c(cnn3C(C)(C)C)c2=O)cc1F | i | i | nt | nt | nt
Cn1c(SCc2ccc(Cl)cc2)nnc1-c1ccc(NC(=O)CCc2ccccc2)cc1 | i | i | nt | nt | nt
SMILES | TrxR1 substrate | rTrxR1 inhibitor | Coupling enz | Eya2 inh | IDH1 R132H inh
Cc1ccc(/C=C2\C(=O)ON=C2c2ccccc2)o1 | i | i | i | i | i
CC1(OC(=O)C2CCCC2)C(=O)C=C2C=C(c3ccsc3)N(C3CC3)C=C2C1=O (centres undefined) | i | i | -30! | i | i
N#CC(C#N)=C1C=CC=CN1/C(=C\c1ccco1)C(=O)c1ccc(Cl)cc1 | i | 0.5µM | i | i | i
COc1ccc(/C=C/C(=O)c2ccc([N+](=O)[O-])o2)cc1 | i | ? | nt | i | i
COc1cccc2cc(C(=O)C3=C(O)C(=O)N(CCN(C)C)C3c3ccc(F)cc3)oc12 (centres undefined) | i | i | i | i | i
O=C1NCCCC2c3c(cc(Br)c(O)c3Br)OC12N1CCCCC1 (centres undefined) | i | 25µM | i | i | i
COc1cc([C@@H]2[C@H]3CNCC=C3C(C#N)=C(N)C2(C#N)C#N)ccc1OC(C)C | i | i | i | i | ?
Cn1cnnc1SCC(=O)c1cc2ccccc2oc1=O | i | 7.1µM | i | i | i
Cc1cc(OCC(=O)Nn2cnnc2)c(C)cc1Br | i | 14µM | i | i | i
COc1ccccc1NC(=O)c1ccc(N)cc1 | i | i | i | i[15.4 µM] | i
C[C@@]12C=Cc3occc3C1CC[C@@]13C[C@@H](CCC12)[C@@](O)(CO)C3 (some centres undefined) | nt | nt | i | nt | nt
CCc1ccc(NC(=O)COC(=O)c2ccccc2OCC(=O)N(C)C)cc1 | i | i | nt | nt | nt
